Out of some 190,000 compounds screened, about 790 (0.42%) were called active. The sample holds actives, similar compounds and a random draw of the others, so the mix is not that of the screen. Unmarked numbers belong to inactive results.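 Rule for the calls: active = inhibition above a set limit, the median over all tested compounds plus 3 SD (cut at about 9.5% in these data); inconclusive = no clear call, values can overlap the other calls; inactive = the rest.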

This experiment concerns HMG-CoA reductase (Enterococcus faecalis, mvaE). Nature of the experiment: inhibitors of E. faecalis class II HMGR, primary screen, biochemical, Enterococcus faecalis (AID 1066).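 Note: enzyme runs in reverse so mevalonate oxidation gives rising NADPH absorbance; 0% = complete reaction with DMSO and 100% = background rate lacking mevalonate.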 The note with it: purified E. faecalis HMGR, NADPH absorbance 340 nm kinetic; at 10 µM; hits give high values.
On to `CCNC(=O)N1c2ccccc2Sc2ccccc21`, for which the inhibition was -0.32%. Then `O=C1c2ccccc2C(=O)N1CCC(c1ccccc1)c1ccco1` (stereo unspecified), with -3.81%; and `S=c1[nH]ccn1-c1ccc(Cl)cc1`, with -3.58%. The value for `CCN=C1S/C(=C\c2cc(Br)ccc2OCC(=O)OCC)C(=O)N1CC` was -2.47%; that for `CCOC(=O)CC(NC(=O)C1c2ccccc2Oc2ccccc21)c1ccc(C)cc1` (stereo unspecified) was -0.18%; that for `Cc1noc(/C=C/c2ccco2)c1S(=O)(=O)N1CCC(C(=O)Nc2ccc(Cl)cn2)CC1` was 0.34%. The value for `COc1cc(/C=N/n2c(C)n[nH]c2=S)ccc1OCc1ccccc1` was 5.27%. As to `COc1ccc(C(=O)NC2CCN(C(=S)Nc3ccccc3)CC2)cc1`, the inhibition is -0.68%. Then `COc1ccc(CCCc2nnc(SCc3nc4ccccc4c(=O)[nH]3)n2C)cc1`, with 4.13%; and `CC(Sc1nnnn1C1CCCCC1)C(=O)O` (stereo unspecified), with 3.4%. Then `O=C(Oc1cccc(NC2=NS(=O)(=O)c3ccccc32)c1)c1ccncc1`, with 13.3% (active); and `C/C(CC(=O)Nc1cccc(F)c1)=N\NC(=O)C(=O)NC1CCCCC1`, with -2.25%; and `CCN(CC)CCNc1nc(-c2ccc(OC(F)F)cc2)c(C)s1`, with -4.92%. The value for `Cc1nn(CC(=O)Nc2ccc3c(c2)OCO3)c(C)c1[N+](=O)[O-]` was -8.05%; that for `O=C(c1ccccc1Cl)N(Cc1ccccc1F)N1C(=O)CCCC1=O` was -5.67%. Consider `CCOC(=O)c1sc(NC(=O)COc2ncnc3ccccc23)c(C(=O)OCC)c1C`, for which the inhibition was 3.4%. Then `COC(=O)/C(NC(C)=O)=C(\C)c1ccc(Cl)cc1`, with -0.22%; and `CCOc1cc(-c2cc(-c3ccc(OC)cc3)nc(N)c2C#N)ccc1O`, with -5.02%. The value for `COC(=O)c1ccc(/C=N/N2C(C)CCCC2C)cc1` (stereo unspecified) was -1.41%; that for `CC1(C)OC(=O)C(=CNC(CO)C(=O)O)C(=O)O1` (stereo unspecified) was -0.06%. For `CCc1ccc(CN2C(=O)c3ccccc3C2C(=O)NCC2CCCO2)cc1` (stereo unspecified), the inhibition is -2.1%. Then `COc1ccc(NC(=O)N2CCCC(c3nc(-c4ccc(F)cc4)no3)C2)cc1` (stereo unspecified), with 1.89%; and `C/[N+]([O-])=C\c1ccc([N+](=O)[O-])o1`, with 11% (active); and `COCCCNCC(=O)Nc1sc(C)c(C)c1C(=O)OC`, with 1.07%. Then `CCOC(=O)N1CCN(CC(=O)Nc2ccc(F)cc2)CC1`, with -2.98%.

Take `CN(Cc1ccccn1)Cc1nc(-c2ccc(Cl)cc2)no1`: the inhibition was -4.55%. The value for `COC(=O)C(=Nc1ccccc1)/C(C(=O)C(=O)N(C)c1ccccc1)=C(\O)c1ccc(Cl)cc1` was 12.8% (active). Take `C/C=C/C=C/C(=O)OCC(=O)Nc1ccc(Cl)cc1`: the inhibition was -6.31%. Take `O=C(CSC1CC(=O)N(CCc2ccccc2)C1=O)Nc1ccc(Cl)cc1` (stereo unspecified): the inhibition is 0.85%. The value for `Cc1[nH]c2ccccc2c1/C=C(/C#N)C(=O)NC(C)C` was -0.57%; that for `CC(O)c1cccc(NC(=O)Cc2cccc3ccccc23)c1` (stereo unspecified) was -6.15%; that for `Cc1ccc(Sc2ccncc2S(N)(=O)=O)cc1` was -1.29%. Then `O=C(O)/C=C/c1ccc(S(=O)(=O)N2CCCCCC2)cc1`, with -1.58%; and `CCN(C(=O)CSc1nnc2ccccn12)C1CCS(=O)(=O)C1` (stereo unspecified), with -6.19%. Then `Cc1cc(C(=O)N/N=C/c2cc([N+](=O)[O-])cc(C)c2O)n[nH]1`, with 1.28%. In the case of `Fc1ccccc1CNC(=S)Nc1ccc(Cl)cc1`, the inhibition was -0.98%. The value for `COc1cc(NS(=O)(=O)c2ccc(NC(=O)CN3C(=O)c4ccccc4C3=O)cc2)ncn1` was -9.27%. The value for `FC(F)Oc1ccccc1NC(=S)Nc1cccc(Cl)c1Cl` was -10.5%; that for `CN(CC(=O)Nc1ccccc1[N+](=O)[O-])Cc1ccc(Br)cc1` was -2.46%.

`COc1ccc(N2C(=O)C(Cc3ccccc3)NC2=S)cc1` (stereo unspecified): the inhibition is -5.65%. `C/C(=N\NC(=O)NC1CCCCC1)c1ccc(OC(F)F)cc1OC(F)F`: the inhibition is -0.33%. The value for `COC(=O)c1cc(NC(=O)c2nn(C)c(=O)c3ccccc23)cc(C(=O)OC)c1` was -0.04%. With `N#C/C(=C1\CCCN1)c1nc(-c2ccccc2)cs1`, the inhibition was -5.6%. The value for `Cc1ncc([N+](=O)[O-])n1CCOC(=O)c1ccc(Br)cc1` was 10% (active); that for `CCOC(=O)Cc1csc(NC(=O)C(C)(C)C)n1` was 5.04%. The value for `CNCC(O)CN1CCN(c2ccccc2OC)CC1` (stereo unspecified) was -5.06%; that for `NS(=O)(=O)c1ccc(N2C(=O)C3C4CC(C(Br)C4Br)C3C2=O)cc1` (stereo unspecified) was 81.6% (active); that for `CCOc1ccc(-c2ccc(SCC(=O)N3CCOCC3)nn2)cc1` was -2.28%. Then `CCOC(=O)C1(Cc2cccc(OC)c2)CCN(C(C)CC(C)(C)O)CC1` (stereo unspecified), with -0.39%.

`Cc1nn(CCOc2ccc(Br)cc2)c(C)c1[N+](=O)[O-]`: the inhibition is -5.05%. The value for `CCCCc1ccc(NC(=S)NCCCN2CCOCC2)cc1` was 9.74% (active); that for `COc1cc(/C=N/NC(=O)c2cc(C)n(-c3ccc(F)cc3)c2C)cc(OC)c1O` was 3.01%; that for `NNC(=O)C1CC(O)CN1S(=O)(=O)c1ccc(Cl)cc1` (stereo unspecified) was -8.75%. For the compound `N#CC(=C1SC=CS1)c1nc(-c2ccccc2)cs1`, the inhibition was -4.9%. With `CCCCN(C(=O)/C=C/c1ccco1)c1c(N)n(CC(C)C)c(=O)[nH]c1=O`, the inhibition is 1.3%. The value for `COc1cccc(Cn2cnc3c([N+](=O)[O-])c(C)c(C)cc32)c1` was -3.58%; that for `CC(=O)NS(=O)(=O)c1ccc(NC(=O)/C=C/c2ccccc2Cl)cc1` was 4.83%; that for `CSc1ccc(CNCCN2CCOCC2)cc1` was -2.23%. Then `CCOc1ccc(NC(=O)CN2CCN(CC(=O)Nc3ccc(OC)cc3)CC2)cc1`, with 11.1% (active); and `CCOc1ccc(C(c2c(C)[nH][nH]c2=O)c2c(C)[nH][nH]c2=O)cc1OCC`, with -2.78%. In the case of `C/C(=N/NC(=O)c1ccc(NC(=O)c2ccc(F)cc2)cc1)c1ccccc1`, the inhibition is -3.05%.

(Values after PubChem BioAssay AID1066 (SRMLSC, 2008).)
